Assay results from the supplement of paper PMC6555819.

How the values were obtained:
Test in all cases: PBM binding z-score (relative to random genomic background probes); higher = stronger binding; sequences stand for … in GC…GCGATTGACAGCGTAGAATGAAGG
[1] = test system: FXR:RXRa (NR concentration 270 nM, RXRa partner concentration 90 nM)
In short: (§1)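 Scanned fluorescence from custom Agilent 4×180K protein-binding microarrays was regression-normalized. Binding z-scores use random background probes as reference. Ligand-free nuclear receptor dimers were incubated on the arrays for 1 h and detected with antibodies against each partner (one per run).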

[2] = test system: LXRa:RXRa (NR concentration 270 nM, RXRa partner concentration 90 nM)
In short: as §1

[3] = test system: LXRa homodimer (NR concentration 270 nM)
In short: as §1

[4] = test system: LXRb:RXRa (NR concentration 270 nM, RXRa partner concentration 90 nM)
In short: as §1

[5] = test system: LXRb homodimer (NR concentration 270 nM)
In short: as §1

[6] = test system: PPARa:RXRa (NR concentration 270 nM, RXRa partner concentration 90 nM)
In short: as §1

[7] = test system: PPARg:RXRa (NR concentration 180 nM, RXRa partner concentration 90 nM)
In short: as §1

[8] = test system: PPARg:RXRa 270nM:90nM, anti-RXR (NR concentration 270 nM, RXRa partner concentration 90 nM)
In short: as §1

[9] = test system: PPARg:RXRa 30nM:10nM, anti-RXR (NR concentration 30 nM, RXRa partner concentration 10 nM)
In short: as §1

[10] = test system: PPARg:RXRa 90nM:30nM, anti-RXR (NR concentration 90 nM, RXRa partner concentration 30 nM)
In short: as §1

[11] = test system: PPARg:RXRa DBDmut IVT, anti-RXR (DBD mutation: RXRa K156A/R161A, NR concentration 270 nM, RXRa partner concentration 90 nM)
In short: as §1

[12] = test system: PPARg:RXRa IVT, anti-PPARg (NR concentration 270 nM, RXRa partner concentration 90 nM)
In short: as §1

[13] = test system: PPARg DBDmut:RXRa IVT, anti-PPARg (DBD mutation: PPARg1 K132A/R137A, NR concentration 270 nM, RXRa partner concentration 90 nM)
In short: as §1

[14] = test system: PPARg DBDmut IVT, anti-PPARg (DBD mutation: PPARg1 K132A/R137A, NR concentration 270 nM)
In short: as §1

[15] = test system: PPARg homodimer (NR concentration 180 nM)
In short: as §1

[16] = test system: PXR:RXRa (NR concentration 270 nM, RXRa partner concentration 90 nM)
In short: as §1

[17] = test system: PXR homodimer (NR concentration 270 nM)
In short: as §1

[18] = test system: RARa:RXR (NR concentration 270 nM, RXRa partner concentration 90 nM)
In short: as §1

[19] = test system: RARa homodimer (NR concentration 270 nM)
In short: as §1

[20] = test system: RARb:RXRa (NR concentration 270 nM, RXRa partner concentration 90 nM)
In short: as §1

Sequence	PBM binding z-score [1]	PBM binding z-score [2]	PBM binding z-score [3]	PBM binding z-score [4]	PBM binding z-score [5]	PBM binding z-score [6]	PBM binding z-score [7]	PBM binding z-score [8]	PBM binding z-score [9]	PBM binding z-score [10]	PBM binding z-score [11]	PBM binding z-score [12]	PBM binding z-score [13]	PBM binding z-score [14]	PBM binding z-score [15]	PBM binding z-score [16]	PBM binding z-score [17]	PBM binding z-score [18]	PBM binding z-score [19]	PBM binding z-score [20]
TTACCAAGGTGAAGGTCGTTGATCCCTCTGTAGA	2.37	2.03	-0.222	1.45	-0.739	2.55	3.15	3.94	2.09	3.67	1.59	3.45	1.02	-0.236	0.792	1.48	0.114	1.76	-0.599	2.28
ATCTCTAGGTAAAGATAGTTCAGGGAATGCAAAT	0.392	3.65	0.565	0.755	0.535	1.06	0.543	0.544	0.404	0.317	2.05	1.37	1.02	0.575	0.895	0.937	0.399	0.601	1.17	0.787
ACAGACAGGTGATGAAGGTAACTCATGCTATCAT	-0.264	-0.284	0.081	-0.0857	-0.304	0.0179	0.862	-0.0647	0.121	-0.0244	0.199	0.711	-0.0414	-0.123	-0.0711	-0.216	-0.133	-0.118	0.279	0.221
AGTCGAAGTTCAGGACGAGGTAACGTAAAGCACG	1.05	1.05	-0.0607	0.485	-0.831	1.49	1.27	1.11	0.224	0.868	-0.408	0.263	-0.282	-0.353	0.469	1.19	0.0866	1.42	0.0687	2.41
ACAAACAGGTGAGTGAAGGTAACTCAGCTGGACG	0.326	-0.0872	-0.278	-0.542	-0.3	0.367	0.682	0.103	0.0977	0.229	1.21	1.19	0.208	0.336	0.244	-0.255	-0.143	0.192	0.0567	0.585
CTCGCAAGGTCGTGCTCAGGTGAGTATACCAAAC	2.12	1.71	-0.122	1.37	-0.498	2.81	0.423	1.04	-0.426	0.224	0.0828	0.996	-0.606	-0.427	0.113	1.76	-0.272	2.37	-0.702	2.47
TTACCAAGGGGAGCTGAGGTCGTTGATCCAACTC	1.8	0.173	-0.107	0.623	-0.398	0.818	-0.207	0.37	0.187	-0.00393	0.0938	0.219	-0.939	-0.633	-0.405	2.35	0.544	1.03	-0.882	0.604
CGACCAAGGTCAAAGGTCAGTGAAGAGATGACGG	8.72	6.8	3.14	6.54	1.18	7.07	11.3	9.46	9.86	10.4	4.11	6.17	1.79	0.574	5.46	7.16	1.55	9.08	2.47	5.95
CCAGACAGGTGAGAAGGTAACTGAGCCTCGATTA	-0.0558	-0.104	-0.12	-0.102	-0.691	0.592	0.397	0.61	-0.11	0.193	0.955	0.477	-0.278	-0.535	0.591	-0.214	0.124	0.14	0.118	0.396
TTACCCAGGTGAGCTGAGGTCGTTGATCCAACTC	1.83	0.726	-0.313	0.515	-1.12	1.35	0.177	0.382	-0.172	0.184	0.846	1.89	-1.04	-0.726	0.267	4.2	0.439	1.55	-1.01	1.1
ATCGAAAGGTCGGCGAGGTGAGTATACACCGTTT	3.23	2.52	-0.167	1.9	0.199	3.76	1.57	2.25	0.34	1.11	-0.166	1.39	0.74	0.0118	0.989	2.25	-0.157	2.77	-0.0319	3.5
ATCGACAGGTCGAGGTGAGTATAGAGAAAGGGAA	0.437	0.548	-0.71	0.0707	-0.444	1.51	0.748	0.211	0.16	0.281	-0.576	0.778	-0.0493	-0.0748	0.551	0.0775	0.0221	0.649	0.423	1.69
ATCTCTAGGTAAAGTTCAGAGAAAGATCGATAGA	1.31	1.89	1.72	1.3	0.639	2.4	3.54	4.66	2.76	4.68	2.15	2.79	1.18	0.787	2.17	2.04	1.86	1.25	1.48	2.51
CCTAGTGGGCCATCAGGTCATTGATATCAACGTT	1.47	1.04	0.915	1.63	-0.159	2.74	3.06	3.69	1.05	2.74	4.56	5.23	-0.169	0.327	1.35	1.62	0.58	1.86	0.517	1.94
GCTTACGGGTCACAGGTTATAGCATGAATAGAAT	6.03	3.91	-0.00317	3.73	0.0394	5.75	7.57	6.67	4.61	6.2	4.72	5.4	2.51	1.47	1.81	3.52	-0.0291	4.84	0.515	4.03
TAGCTTAGGTCATTGGGCCAGTATAGTACGCATC	4.59	4.02	1.12	2.62	0.994	4.09	2.96	3.44	1	2.18	2.21	3.15	0.561	0.108	1.34	1.97	0.132	2.53	0.063	3.72
ATCTCTAGGTAAAAATTCAGTGAATCCCGAGGAT	0.0972	-0.215	-0.0718	-0.277	0.956	0.272	0.62	1.34	0.671	1.1	1.24	1.17	1.27	1.13	0.243	-0.0506	-0.317	-0.0791	0.766	0.165
CCGACTCGGGCAAAGGTTACCATACTCAGTACGA	1.22	1.83	-0.0865	1.94	-0.792	4.45	8.25	8.33	7.28	9.75	1.5	4.06	-0.108	-0.188	2.32	2.01	-0.0786	3.12	0.537	2.04
CAAACTAGGTCAGGAAAGGTCAAAGTCGAATGAC	6.17	6.74	6.35	6.12	1.93	6.08	8.46	6.82	4.45	6.88	7.59	8.02	3.96	1.14	6.11	6.57	2.16	6.83	3.88	5.36
GCTTGTAGATCAAGGGTAAGAAAGACTAAGCTAA	-0.663	-0.469	-0.732	-0.394	-0.8	1.24	2.55	4.2	1.91	4.14	1.15	1.03	-0.364	-0.778	0.0991	-0.426	-0.45	-0.346	-0.786	-0.0761
GATACTGGGTCAGCTAGAGGCCAGAGTATGGAAA	0.906	0.796	-0.487	0.388	-0.812	2.91	3.87	3.8	0.981	2.65	5.49	5.95	0.246	-0.167	1.24	1.15	-0.114	2.03	-0.28	3.26
TCTATTAGTTGAAGTGCAACCGACGAGTCCGTTT	0.802	0.953	0.178	0.755	0.464	1.02	-0.119	2.15	3.77	2.88	2.28	0.306	0.956	1	0.829	0.982	1.24	0.832	0.781	0.825
TTACCAAGGTGAAGGGTCGTTGATGCACGCCTTG	1.88	1.13	-0.449	1.03	-0.693	3.65	6.01	6.42	4.63	6.33	1.59	4	0.187	-0.561	0.981	1.57	-0.419	2.72	-0.291	2.08
TCTTGTAGGTCAAGCAGGTTAAGAAAGCCTGAGT	5.29	4.34	1.19	3.44	0.725	5.22	7.42	6.59	4.79	6.42	7.24	8.12	1.76	1.83	1.66	3.63	0.673	3.68	0.596	4.34
TCATAGAGGTAAAGGTGAAAGTCGAACGATATGA	1.13	1.35	-0.575	1.3	-0.862	3.63	3.74	5.04	3.97	4.88	2.03	3.05	0.77	0.323	0.369	1.15	-0.365	2.03	0.137	2.19
CCGAGGAGGTTATGGGGCATTCAGGCAACGGTGA	1.52	1.44	0.15	1.86	-0.173	2.84	1.66	2.11	0.0714	1.39	0.461	1.61	-0.326	-0.847	1.13	0.815	-0.214	1.43	-0.195	1.73
AGTCAAAGTTCAGGACGAAGTAACGTAAAGCACG	3.85	3.49	0.943	1.68	0.274	3.3	4.78	4.86	1.78	3.86	-0.478	1.38	0.781	0.688	1.46	2.02	0.921	1.93	1.14	4.2
AGAACGAGTGCAATGAGTTGATAGCACGGGTGGC	-0.597	-0.443	-0.783	-0.585	-1.04	-0.17	0.712	-0.327	-0.239	-0.508	-0.425	-0.173	-0.0779	-0.15	-0.623	1.9	7.51	-0.248	-1.04	0.212
TCTAGTAGATCAGCAGGTTAAGAAAGCTGGCCAA	0.258	0.127	-0.552	0.373	-0.762	0.734	-0.257	1.37	2.66	2.06	1.99	0.125	-0.189	-1.02	0.292	0.255	-0.699	0.387	-0.353	0.266
